The results in this text go back to the antibiotic and cytotoxicity screens of Wong et al. (2023).

In all, about 39,000 compounds went through this assay and about 3,300 (8.5%) were called active. What follows is part of a selection rich in actives, with near analogues and random picks from the rest.

The assay concerns HepG2. Nature of the assay: cytotoxicity call (relative viability < 0.9). The following applies: 10 µM.
As to `COc1ccc(COC[C@]23NC(=O)N(C(=O)c4ccccc4)[C@H](c4ccccc4O2)[C@H]3CO[Si](C)(C)C(C)(C)C)cc1`, the cytotoxicity call was “inactive”.

As to `C[C@H](O)C#Cc1ccc2c(c1)O[C@@H](CN(C)C(=O)CN(C)C)[C@H](C)CN([C@H](C)CO)S2(=O)=O`, the cytotoxicity call is “inactive”.

For the compound `C[C@H](CO)N1C[C@H](C)[C@@H](CN(C)Cc2ccc(C(=O)O)cc2)Oc2ncc(C#CCN(C)C)cc2C1=O`, the cytotoxicity call was “inactive”.

Take `CCCN(C)C[C@H]1OCCCC[C@H](C)Oc2ccc(NS(C)(=O)=O)cc2C(=O)N([C@H](C)CO)C[C@H]1C`: the cytotoxicity call is “inactive”.

With `C[C@@H]1CN([C@@H](C)CO)S(=O)(=O)c2ccc(C#CC3(O)CCCC3)cc2O[C@H]1CN(C)C(=O)Cc1ccncc1`, the cytotoxicity call is “inactive”.

As for `COCC#Cc1ccc2c(c1)O[C@H](CN(C)C(=O)Nc1ccccc1F)[C@H](C)CN([C@@H](C)CO)S2(=O)=O`, the cytotoxicity call was “inactive”.

As for `C[C@@H]1CN([C@@H](C)CO)C(=O)c2cc(NC(=O)Cc3ccccc3)ccc2O[C@@H](C)CCCCO[C@H]1CN(C)S(=O)(=O)c1cccs1`, the cytotoxicity call is “inactive”.

With `CN1C2CCC1CC(OC(c1ccccc1)c1ccccc1)C2.CS(=O)(=O)O` (configuration not stated), the cytotoxicity call is “active”.

As for `C[C@H]1CN([C@@H](C)CO)C(=O)Cc2cc(NC(=O)Nc3cccc4ccccc34)ccc2O[C@H]1CN(C)CC1CCCCC1`, the cytotoxicity call was “active”.

With `COc1cccc(S(=O)(=O)N2C[C@H](O)COC[C@@H]3O[C@H](CC(=O)N4CCN(C)CC4)CC[C@H]32)c1`, the cytotoxicity call is “inactive”.

With `C[C@H]1CN([C@@H](C)CO)S(=O)(=O)c2ccc(C#Cc3ccncc3)cc2O[C@H]1CN(C)S(=O)(=O)c1ccccc1`, the cytotoxicity call is “active”.

`Cc1ccc2nc(-c3ccncc3)cc(-c3ccccc3)c2c1`: the cytotoxicity call is “inactive”.

Consider `CN(C)CCCN1c2ccccc2Sc2ccccc21.Cl`, for which the cytotoxicity call was “active”.

Turning to `C[C@@H]1CCCCO[C@@H](CN(C)C(=O)CCC(F)(F)F)[C@@H](C)CN([C@@H](C)CO)C(=O)c2cc(NS(=O)(=O)c3ccc(F)cc3)ccc2O1`, the cytotoxicity call is “inactive”.

In the case of `C[C@H]1CN([C@@H](C)CO)C(=O)c2cccc(NC(=O)c3nc4ccccc4s3)c2O[C@H]1CN(C)Cc1ccc(C(F)(F)F)cc1`, the cytotoxicity call is “inactive”.

For `CCS(=O)(=O)CCn1c([N+](=O)[O-])cnc1C` [listing 1 of 2 here], the cytotoxicity call was “inactive”.

With `C[C@H](CO)N1C[C@H](C)[C@H](CN(C)Cc2ccc(C(=O)Nc3ccccc3N)cc2)Oc2c(NS(=O)(=O)c3cn(C)cn3)cccc2C1=O`, the cytotoxicity call was “inactive”.

`C=CCC[C@H](Cc1ccc(F)cc1)C(=O)O[C@@H](CNC(=O)[C@@H](CC=C)CC(=O)N[C@H](CO)Cc1ccccc1)c1ccccc1`: the cytotoxicity call was “inactive”.

Regarding `COc1ccccc1C(=O)Nc1ccc2c(c1)C(=O)N(C)[C@@H]1CC[C@H](CC(=O)NCc3ccc(Cl)c(Cl)c3)O[C@H]1CO2`, the cytotoxicity call was “inactive”.

`COc1ccc(OCCN2CCC(C(=O)N[C@@H](c3ccc(F)cc3)c3ccc4ccccc4n3)CC2)cc1`: the cytotoxicity call is “active”.

On to `C[C@H](CO)N1C[C@H](C)[C@H](CN(C)S(=O)(=O)c2ccccc2F)Oc2ncc(C#Cc3ccccc3)cc2C1=O`, for which the cytotoxicity call was “inactive”.

Regarding `CO[C@@H]1CN(C)C(=O)c2ccc(NS(=O)(=O)CC(F)(F)F)cc2OC[C@@H](C)N(Cc2nccs2)C[C@H]1C`, the cytotoxicity call is “inactive”.

For `CO[C@@H]1CN(C)C(=O)c2cc(NC(=O)Nc3ccccc3)ccc2OC[C@@H](C)N(C(=O)CN(C)C)C[C@H]1C`, the cytotoxicity call was “inactive”.

As to `Cc1ccc(S(=O)(=O)N2C[C@@H](O)COC[C@@H]3O[C@@H](CC(=O)NCc4ccc(Cl)c(Cl)c4)CC[C@H]32)cc1`, the cytotoxicity call was “active”.

With `C[C@@H]1CN([C@@H](C)CO)C(=O)c2cc(NC(=O)Nc3ccc(C(F)(F)F)cc3)ccc2O[C@H]1CN(C)C(=O)Nc1ccc(C(F)(F)F)cc1`, the cytotoxicity call was “inactive”.

With `C[C@H](CO)N1C[C@H](C)[C@@H](CN(C)CC2CCCCC2)Oc2ccc(NC(=O)Cc3cn(C)c4ccccc34)cc2CC1=O`, the cytotoxicity call was “inactive”.

Regarding `C[C@@H]1CN([C@H](C)CO)C(=O)c2cc(C#CC(C)(C)O)cnc2O[C@H]1CN(C)Cc1cccc(C(=O)O)c1`, the cytotoxicity call was “inactive”.

Regarding `COc1ccc(CN(C)C[C@H]2OCCCC[C@@H](C)Oc3ccc(NS(=O)(=O)c4cccs4)cc3C(=O)N([C@H](C)CO)C[C@@H]2C)cc1`, the cytotoxicity call was “inactive”.

In the case of `C[C@@H]1CN([C@@H](C)CO)C(=O)c2cc(NC(=O)C3CCCCC3)ccc2O[C@H]1CN(C)C(=O)Nc1cccc2ccccc12`, the cytotoxicity call is “inactive”.

For the compound `C[C@@H]1CN([C@H](C)CO)C(=O)c2cc(NC(=O)Nc3ccc(C(F)(F)F)cc3)ccc2O[C@@H](C)CCCCO[C@H]1CN(C)Cc1ccc(Cl)c(Cl)c1`, the cytotoxicity call was “inactive”.

Turning to `COc1cccc(-c2ccc3c(c2)O[C@@H](CN(C)C(=O)C2CC2)[C@@H](C)CN([C@@H](C)CO)S3(=O)=O)c1`, the cytotoxicity call was “inactive”.

Turning to `Cc1noc(C)c1S(=O)(=O)Nc1ccc2c(c1)CC(=O)N([C@H](C)CO)C[C@@H](C)[C@H](CN(C)S(=O)(=O)c1ccccc1)O2`, the cytotoxicity call was “inactive”.

On to `C[C@@H]1CCCCO[C@H](CN(C)Cc2ccc(C(=O)Nc3ccccc3N)cc2)[C@@H](C)CN([C@H](C)CO)C(=O)c2cc(N(C)C)ccc2O1`, for which the cytotoxicity call was “inactive”.

For `CC(C)NC(=O)N(C)C[C@@H]1OCc2cn(nn2)CCCC(=O)N([C@@H](C)CO)C[C@H]1C`, the cytotoxicity call is “inactive”.

Consider `COc1ccc(NC(=O)Nc2ccc3c(c2)C(=O)N([C@H](C)CO)C[C@@H](C)[C@@H](CN(C)Cc2ccncc2)OCCCC[C@@H](C)O3)cc1`, for which the cytotoxicity call is “inactive”.

As to `C[C@@H]1CCCCO[C@@H](CN(C)CC2CC2)[C@H](C)CN([C@H](C)CO)C(=O)c2cc(NS(C)(=O)=O)ccc2O1`, the cytotoxicity call is “inactive”.

`C[C@H]1CN([C@@H](C)CO)C(=O)c2cc(NC(=O)CCN3CCOCC3)ccc2O[C@H]1CN(C)Cc1ccccc1`: the cytotoxicity call was “inactive”.

Regarding `Cc1noc(C)c1NC(=O)Nc1cccc2c1O[C@@H](CN(C)Cc1ccc(Cl)c(Cl)c1)[C@@H](C)CN([C@@H](C)CO)C2=O`, the cytotoxicity call was “inactive”.

Consider `C[C@@H]1CN([C@@H](C)CO)C(=O)Cc2cc(NC(=O)Nc3ccc(C(F)(F)F)cc3)ccc2O[C@H]1CN(C)C(=O)Nc1ccc(C(F)(F)F)cc1`, for which the cytotoxicity call was “active”.

As for `COc1ccc([C@@H]([C@H](Cc2ccccc2)OC(C)=O)N2C[C@H](CC(=O)N(C)C)[C@@H]3[C@H]([C@@H]2Cc2ccccc2)N(C)O[C@H]3c2ccccc2)cc1`, the cytotoxicity call was “inactive”.

As to `CCS(=O)(=O)CCn1c([N+](=O)[O-])cnc1C` [listing 2 of 2 here], the cytotoxicity call is “active”.

On to `C[C@@H]1CCCCO[C@H](CN(C)S(=O)(=O)c2ccc(F)cc2)[C@H](C)CN([C@H](C)CO)C(=O)c2cc(NC(=O)Nc3cccc4ccccc34)ccc2O1`, for which the cytotoxicity call was “inactive”.

Turning to `COc1ccc(-c2nc(N3CCOCC3)c3sc(CN(C)c4ncc(C(=O)NO)cn4)cc3n2)cn1`, the cytotoxicity call was “active”.

On to `COc1nn(C)cc1-c1n[nH]c(=S)n1C`, for which the cytotoxicity call was “inactive”.

Turning to `CCCNC(=O)N(C)C[C@@H]1Oc2cc(-c3ccccc3F)ccc2S(=O)(=O)N([C@@H](C)CO)C[C@@H]1C`, the cytotoxicity call was “inactive”.

For `c1ccc(-n2ncc3c2ncn2nnnc32)cc1`, the cytotoxicity call is “inactive”.

On to `COc1ccc(CN(C)C[C@@H]2OCCCC[C@H](C)Oc3ccc(NC(=O)C4CCCCC4)cc3C(=O)N([C@@H](C)CO)C[C@H]2C)cc1`, for which the cytotoxicity call is “active”.
